What was measured:
Test in all cases: log2 ratio of Biotin-Ahx-Ub-VS probe labelling (fragment/DMSO); higher = less target engagement (more negative = stronger competition), active = hit call of the paper (q ≤ 0.05, log2 ratio ≤ -1)
Conditions in all cases: compound concentration: 200 uM; treatment time: 3 h
[1] = target: T1, USP19 (UniProt O94966)
T1 sequence (whole entry): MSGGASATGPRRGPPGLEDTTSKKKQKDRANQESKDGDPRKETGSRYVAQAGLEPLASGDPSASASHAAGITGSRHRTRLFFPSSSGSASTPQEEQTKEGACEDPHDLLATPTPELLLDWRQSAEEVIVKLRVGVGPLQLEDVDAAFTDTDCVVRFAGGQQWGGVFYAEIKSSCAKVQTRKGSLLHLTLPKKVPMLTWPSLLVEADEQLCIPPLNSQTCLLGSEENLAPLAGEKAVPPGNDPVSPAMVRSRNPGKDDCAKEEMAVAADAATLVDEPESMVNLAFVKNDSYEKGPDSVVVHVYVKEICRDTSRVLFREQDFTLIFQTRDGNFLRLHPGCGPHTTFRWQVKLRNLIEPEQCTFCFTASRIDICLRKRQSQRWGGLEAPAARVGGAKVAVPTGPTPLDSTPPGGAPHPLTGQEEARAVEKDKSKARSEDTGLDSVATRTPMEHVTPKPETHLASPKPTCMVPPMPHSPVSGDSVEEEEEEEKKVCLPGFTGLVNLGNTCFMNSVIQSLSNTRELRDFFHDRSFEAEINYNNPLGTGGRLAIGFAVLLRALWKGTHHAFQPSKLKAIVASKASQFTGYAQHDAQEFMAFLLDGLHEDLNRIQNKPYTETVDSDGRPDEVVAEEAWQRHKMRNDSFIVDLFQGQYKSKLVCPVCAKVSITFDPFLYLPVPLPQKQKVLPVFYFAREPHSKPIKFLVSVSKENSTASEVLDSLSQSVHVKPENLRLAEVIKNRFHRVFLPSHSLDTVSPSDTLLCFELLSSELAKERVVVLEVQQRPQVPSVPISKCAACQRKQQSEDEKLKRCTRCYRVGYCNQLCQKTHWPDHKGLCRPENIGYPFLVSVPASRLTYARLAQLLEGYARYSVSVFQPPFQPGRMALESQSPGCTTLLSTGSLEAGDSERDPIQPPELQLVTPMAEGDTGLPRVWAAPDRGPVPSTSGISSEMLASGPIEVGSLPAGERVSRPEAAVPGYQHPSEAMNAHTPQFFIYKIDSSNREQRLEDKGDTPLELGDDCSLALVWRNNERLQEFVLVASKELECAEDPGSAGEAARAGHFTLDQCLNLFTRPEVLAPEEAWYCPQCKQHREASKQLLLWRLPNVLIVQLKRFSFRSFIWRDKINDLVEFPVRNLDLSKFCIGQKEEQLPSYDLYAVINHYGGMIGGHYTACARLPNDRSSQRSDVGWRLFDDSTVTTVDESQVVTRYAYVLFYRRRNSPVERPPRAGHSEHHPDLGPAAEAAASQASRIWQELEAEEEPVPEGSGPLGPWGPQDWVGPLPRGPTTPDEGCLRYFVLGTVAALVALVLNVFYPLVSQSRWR
Procedure, shortened: (§1)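 HEK293T lysate, 495 µg per sample in Tris/CHAPS/IGEPAL buffer with protease inhibitors, was treated in triplicate with fragment at 200 µM or vehicle for 3 h and then with Biotin-Ahx-Ub-VS at 0.5 µM final for 1 h. Labelled DUBs were NeutrAvidin-enriched, digested with LysC and trypsin, and run by diaPASEF LC-MS/MS. Spectronaut label-free quantities were global-median-normalised, and values are average log2 fragment/vehicle ratios by unpaired t-test on proteins with ≥2 unique peptides.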

[2] = target: T2, USP22 (UniProt Q9UPT9)
T2 sequence (whole entry): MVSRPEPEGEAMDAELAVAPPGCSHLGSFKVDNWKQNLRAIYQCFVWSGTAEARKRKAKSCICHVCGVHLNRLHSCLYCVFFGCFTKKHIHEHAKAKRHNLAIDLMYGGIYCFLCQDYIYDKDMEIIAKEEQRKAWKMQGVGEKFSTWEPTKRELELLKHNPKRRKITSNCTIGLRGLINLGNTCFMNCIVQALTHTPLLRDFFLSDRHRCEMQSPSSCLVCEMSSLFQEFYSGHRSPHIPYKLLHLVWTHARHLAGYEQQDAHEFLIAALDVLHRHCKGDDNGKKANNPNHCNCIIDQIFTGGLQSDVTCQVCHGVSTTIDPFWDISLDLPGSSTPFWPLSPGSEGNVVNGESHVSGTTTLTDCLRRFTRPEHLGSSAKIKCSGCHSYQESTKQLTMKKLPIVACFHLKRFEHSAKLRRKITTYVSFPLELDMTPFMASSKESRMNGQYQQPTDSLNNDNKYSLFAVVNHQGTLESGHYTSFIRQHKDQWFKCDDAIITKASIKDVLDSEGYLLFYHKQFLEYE
Procedure, shortened: as §1

[3] = target: USP24 (UniProt Q9UPU5)
USP24, sequence (Q9UPU5 whole entry): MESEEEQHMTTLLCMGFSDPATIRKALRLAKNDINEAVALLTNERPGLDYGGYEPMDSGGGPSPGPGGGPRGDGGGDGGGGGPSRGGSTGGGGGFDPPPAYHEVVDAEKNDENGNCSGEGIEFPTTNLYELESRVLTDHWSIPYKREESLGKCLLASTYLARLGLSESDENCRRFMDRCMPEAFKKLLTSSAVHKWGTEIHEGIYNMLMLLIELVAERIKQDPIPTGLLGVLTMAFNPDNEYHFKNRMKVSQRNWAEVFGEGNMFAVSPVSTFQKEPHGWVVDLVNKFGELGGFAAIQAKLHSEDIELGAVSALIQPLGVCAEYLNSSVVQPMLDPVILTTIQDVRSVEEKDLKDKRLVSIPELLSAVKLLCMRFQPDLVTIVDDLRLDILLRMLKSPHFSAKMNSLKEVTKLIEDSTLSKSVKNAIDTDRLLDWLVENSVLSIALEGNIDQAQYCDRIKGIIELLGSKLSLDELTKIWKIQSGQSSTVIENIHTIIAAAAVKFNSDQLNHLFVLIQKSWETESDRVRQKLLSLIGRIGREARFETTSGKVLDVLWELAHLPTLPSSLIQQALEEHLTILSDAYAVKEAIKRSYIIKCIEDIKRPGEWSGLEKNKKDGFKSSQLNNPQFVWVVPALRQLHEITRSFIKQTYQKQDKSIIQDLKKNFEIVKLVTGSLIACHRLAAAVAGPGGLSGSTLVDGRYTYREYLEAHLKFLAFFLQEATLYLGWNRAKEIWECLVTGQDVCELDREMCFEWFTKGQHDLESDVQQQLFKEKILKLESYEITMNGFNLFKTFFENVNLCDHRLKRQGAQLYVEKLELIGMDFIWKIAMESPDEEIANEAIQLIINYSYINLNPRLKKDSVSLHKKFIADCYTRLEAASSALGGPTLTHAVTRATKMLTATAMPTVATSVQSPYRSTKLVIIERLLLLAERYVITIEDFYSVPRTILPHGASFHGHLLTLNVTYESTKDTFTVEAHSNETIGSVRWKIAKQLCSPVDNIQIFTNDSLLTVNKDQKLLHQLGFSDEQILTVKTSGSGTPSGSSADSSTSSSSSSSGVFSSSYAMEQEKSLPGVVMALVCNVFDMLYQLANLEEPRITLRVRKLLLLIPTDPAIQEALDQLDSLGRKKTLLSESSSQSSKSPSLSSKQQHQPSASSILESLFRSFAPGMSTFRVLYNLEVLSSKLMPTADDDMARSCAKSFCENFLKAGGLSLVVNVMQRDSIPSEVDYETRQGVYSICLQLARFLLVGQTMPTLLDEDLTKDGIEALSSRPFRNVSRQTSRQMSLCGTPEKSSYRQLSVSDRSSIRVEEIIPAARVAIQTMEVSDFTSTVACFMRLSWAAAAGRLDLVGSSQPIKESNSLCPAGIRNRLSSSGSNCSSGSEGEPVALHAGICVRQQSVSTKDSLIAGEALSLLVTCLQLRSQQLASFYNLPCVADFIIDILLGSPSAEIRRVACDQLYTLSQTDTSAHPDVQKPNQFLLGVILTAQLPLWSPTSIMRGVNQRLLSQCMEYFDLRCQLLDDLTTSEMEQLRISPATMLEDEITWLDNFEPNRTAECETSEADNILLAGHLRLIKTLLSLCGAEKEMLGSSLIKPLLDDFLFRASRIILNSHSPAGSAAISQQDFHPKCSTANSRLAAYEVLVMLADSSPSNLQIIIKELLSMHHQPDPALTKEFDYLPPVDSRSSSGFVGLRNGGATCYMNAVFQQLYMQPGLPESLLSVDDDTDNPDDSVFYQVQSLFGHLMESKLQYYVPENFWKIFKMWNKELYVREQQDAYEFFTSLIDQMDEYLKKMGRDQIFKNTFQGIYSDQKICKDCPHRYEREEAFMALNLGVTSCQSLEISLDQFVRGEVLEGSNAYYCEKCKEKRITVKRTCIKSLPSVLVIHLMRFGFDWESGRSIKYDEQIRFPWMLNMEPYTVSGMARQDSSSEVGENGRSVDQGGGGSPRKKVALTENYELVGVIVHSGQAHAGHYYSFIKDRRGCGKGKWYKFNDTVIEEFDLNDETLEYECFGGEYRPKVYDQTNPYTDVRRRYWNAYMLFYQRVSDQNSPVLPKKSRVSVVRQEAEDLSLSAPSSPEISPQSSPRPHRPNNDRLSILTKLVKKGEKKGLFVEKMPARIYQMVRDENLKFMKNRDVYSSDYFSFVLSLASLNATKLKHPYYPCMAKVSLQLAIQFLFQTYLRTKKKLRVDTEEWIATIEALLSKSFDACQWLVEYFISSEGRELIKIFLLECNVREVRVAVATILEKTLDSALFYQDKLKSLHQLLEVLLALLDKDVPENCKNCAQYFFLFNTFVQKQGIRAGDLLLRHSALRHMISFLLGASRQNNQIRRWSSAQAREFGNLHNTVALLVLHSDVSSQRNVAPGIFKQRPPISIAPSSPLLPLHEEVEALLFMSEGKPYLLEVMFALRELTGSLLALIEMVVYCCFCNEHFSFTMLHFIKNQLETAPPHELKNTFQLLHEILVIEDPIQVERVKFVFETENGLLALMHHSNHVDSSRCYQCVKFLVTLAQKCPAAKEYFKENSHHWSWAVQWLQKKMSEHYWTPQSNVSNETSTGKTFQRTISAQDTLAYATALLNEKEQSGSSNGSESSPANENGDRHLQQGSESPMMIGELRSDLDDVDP
Procedure, shortened: as §1

[4] = target: T3, USP25 (UniProt Q9UHP3)
T3 sequence (whole entry): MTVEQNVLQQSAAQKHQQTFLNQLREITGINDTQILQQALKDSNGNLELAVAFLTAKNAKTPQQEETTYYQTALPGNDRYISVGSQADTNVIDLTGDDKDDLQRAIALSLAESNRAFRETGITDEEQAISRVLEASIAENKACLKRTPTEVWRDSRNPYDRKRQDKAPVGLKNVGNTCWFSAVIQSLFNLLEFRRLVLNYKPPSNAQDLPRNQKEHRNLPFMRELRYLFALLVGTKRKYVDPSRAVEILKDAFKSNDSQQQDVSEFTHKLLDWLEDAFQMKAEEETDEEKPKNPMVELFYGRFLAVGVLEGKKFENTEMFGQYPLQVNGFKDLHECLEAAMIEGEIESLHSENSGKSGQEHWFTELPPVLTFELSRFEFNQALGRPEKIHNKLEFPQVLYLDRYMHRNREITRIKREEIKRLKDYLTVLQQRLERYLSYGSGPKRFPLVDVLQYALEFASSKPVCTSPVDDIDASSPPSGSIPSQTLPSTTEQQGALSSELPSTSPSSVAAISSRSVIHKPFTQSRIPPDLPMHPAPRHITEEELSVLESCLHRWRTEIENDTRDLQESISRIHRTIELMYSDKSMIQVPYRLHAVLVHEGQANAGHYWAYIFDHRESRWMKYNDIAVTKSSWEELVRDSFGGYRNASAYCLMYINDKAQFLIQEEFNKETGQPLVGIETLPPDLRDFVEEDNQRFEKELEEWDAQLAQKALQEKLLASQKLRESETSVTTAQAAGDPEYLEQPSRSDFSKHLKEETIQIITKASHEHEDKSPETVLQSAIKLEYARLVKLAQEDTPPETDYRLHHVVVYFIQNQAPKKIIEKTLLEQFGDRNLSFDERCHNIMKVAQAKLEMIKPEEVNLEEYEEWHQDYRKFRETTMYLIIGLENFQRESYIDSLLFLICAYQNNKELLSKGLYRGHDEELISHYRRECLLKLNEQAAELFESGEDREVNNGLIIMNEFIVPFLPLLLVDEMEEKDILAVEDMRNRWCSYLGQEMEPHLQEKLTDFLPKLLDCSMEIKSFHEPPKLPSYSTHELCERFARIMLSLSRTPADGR
Procedure, shortened: as §1

[5] = target: T4, USP28 (UniProt Q96RU2)
T4 sequence (whole entry): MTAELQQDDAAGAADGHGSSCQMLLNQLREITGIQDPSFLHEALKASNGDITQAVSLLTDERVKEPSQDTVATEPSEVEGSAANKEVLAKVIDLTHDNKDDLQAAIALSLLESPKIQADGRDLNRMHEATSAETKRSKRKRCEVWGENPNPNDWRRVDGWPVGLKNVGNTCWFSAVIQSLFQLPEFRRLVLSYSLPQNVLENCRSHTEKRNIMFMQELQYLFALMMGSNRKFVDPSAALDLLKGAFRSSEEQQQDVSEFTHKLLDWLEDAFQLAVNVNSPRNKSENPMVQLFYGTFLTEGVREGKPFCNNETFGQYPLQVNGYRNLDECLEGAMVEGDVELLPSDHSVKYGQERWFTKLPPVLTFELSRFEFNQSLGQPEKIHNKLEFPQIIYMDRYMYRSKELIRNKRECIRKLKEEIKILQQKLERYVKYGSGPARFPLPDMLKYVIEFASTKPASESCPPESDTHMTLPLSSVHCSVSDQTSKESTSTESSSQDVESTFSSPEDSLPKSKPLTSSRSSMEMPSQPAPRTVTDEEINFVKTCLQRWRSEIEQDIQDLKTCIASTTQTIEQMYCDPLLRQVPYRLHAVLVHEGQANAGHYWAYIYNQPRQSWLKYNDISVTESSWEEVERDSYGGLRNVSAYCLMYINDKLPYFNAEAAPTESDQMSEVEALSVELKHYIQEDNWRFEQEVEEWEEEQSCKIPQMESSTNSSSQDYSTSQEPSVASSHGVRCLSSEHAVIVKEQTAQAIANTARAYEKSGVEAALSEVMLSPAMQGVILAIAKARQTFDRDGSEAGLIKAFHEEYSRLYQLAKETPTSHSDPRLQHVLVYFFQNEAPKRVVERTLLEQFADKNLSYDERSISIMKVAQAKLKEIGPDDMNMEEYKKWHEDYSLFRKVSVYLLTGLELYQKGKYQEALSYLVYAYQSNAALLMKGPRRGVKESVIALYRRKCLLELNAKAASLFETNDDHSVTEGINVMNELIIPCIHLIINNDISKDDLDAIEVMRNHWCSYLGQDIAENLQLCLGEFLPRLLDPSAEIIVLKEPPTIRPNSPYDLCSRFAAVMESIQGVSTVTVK
Procedure, shortened: as §1

Measured: log2 ratio of Biotin-Ahx-Ub-VS probe labelling

O=C(CCl)N1CCC(O)(Cc2ccc(F)cc2)C1 (stereo not given)
inactive: [1] -0.323 | [2] -0.265 | [3] -0.262 | [4] -0.107 | [5] -0.353

Source: the supplement of paper PMC11732987, “Enantioselective OTUD7B fragment discovery through chemoproteomics screening and high-throughput optimisation” (Communications Chemistry, 2025)
